# Measured values: PubChem BioAssay (Tox21)
# Records with an inconclusive call do not appear. Entries that show only a call come without a potency. A number with no mark means an inactive call. Calls of active or inactive are those of the source. Calls come from the whole dose curve; as a rule, active = well fitted cell-killing curve with a large enough effect in the repeat runs; inconclusive = weak or mixed curves, or effect the other way; inactive = flat fitted curve, though single readings scatter.
# Test: qHTS assay to identify small molecule agonists of the estrogen receptor beta (ER-beta) signaling pathway - cell viability counter screen (AID 1259380); note: nearly all actives have a fitted effect of over 30% in size
# Conditions: ER-beta-bla HEK293T viability, CellTiter-Glo luminescence, 16 h; series mostly up to 92.4 µM
# Source text: National Center for Advancing Translational Sciences [NCATS]
# NIH Chemical Genomics Center [NCGC]
# U.S. Environmental Protection Agency [EPA]
# National Institutes of Environmental Health Sciences [NIEHS]
# National Toxicology Program [NTP]
# U.S. Food and Drug Administration [FDA]
# Estrogen receptor (ER), a nuclear hormone receptor, plays an important role in development, metabolic homeostasis and reproduction. Two subtypes of ER, ER-alpha and ER-beta, have similar expression patterns with some uniqueness in both types. Endocrine disrupting chemicals (EDCs) and their interactions with steroid hormone receptors like ER causes disruption of normal endocrine function. To identify the compounds that activate ER signaling, an ER beta-UAS-bla GripTite cell line (Life Technologies, Madison, WI, USA) containing a beta-lactamase reporter gene under the control of an UAS response element was used to screen Tox21 10K compound library. The cytotoxicity of the Tox21 compound library against the ER-beta-bla cell line was tested in parallel by measuring the cell viability using CellTiter-Glo assay in the same wells.
# Tox21 Assay Protocol Summary:
# ER-beta-UAS-bla HEK293T cells were dispensed at 2,000 cells/5 uL of assay medium containing 2% charcoal stripped FBS per well into black wall/clear-bottom 1536-well plates using a Multidrop Combi (ThermoFisher Scientific, Waltham, MA) dispenser. After the assay plates were incubated at a 37C and 5% CO2 for 6 hr, 23 nL of compounds dissolved in DMSO, positive controls or DMSO only was transferred to the assay plate by a Pintool station (Kalypsys, San Diego, CA). The plates were incubated at 37C and 5% CO2 for 16 hr. Then 1 uL of LiveBLAzerTM B/G FRET substrate was added using a BioRAPTR FRD (Flying Reagent Dispenser, Aurora Discovery, San Diego, CA) and then the plates were incubated at room temperature for 2 hours, and fluorescence intensity was measured by an Envision plate reader (PerkinElmer, Shelton, CT). For cell viability readout that measures cytotoxicity, 4 uL/well of CellTiter-Glo reagent was added into the assay plates using a FRD. After 30 min incubation at room temperature, the luminescence intensity in the plates was measured using a ViewLux (PerkinElmer) plate reader.
Structure (SMILES),Potency,"activity change, negative = cytotoxicity"
C=C(C)C1CC=C(C)C(O)C1 (stereo not given),inactive,–
CN1[C@@H]2CC[C@H]1CC(NC(=O)n1c(=O)[nH]c3ccccc31)C2 (stereo not given in full),inactive,–
C[C@H]1O[C@@H](n2cc(F)c(=O)[nH]c2=O)[C@H](O)[C@@H]1O,inactive,–
Cc1c(F)cc2c(=O)c(C(=O)O)cn3c2c1CCC3C (stereo not given),inactive,–
Oc1ccc2c(c1)OC[C@@H](N1CCC(O)(c3ccc(F)cc3)CC1)[C@H]2O,inactive,–
O=C1CC2(CCCC2)CC(=O)N1,inactive,–
C=C(C)C(=O)OCCC(C)OC(=O)C(=C)C (stereo not given),inactive,–
O=[N+]([O-])c1ccc(CCO)cc1,inactive,–
N#CCc1ccccc1[N+](=O)[O-],inactive,–
COc1cc(C)cc(O)c1,inactive,–
CCO[Si](CCCN=C=O)(OCC)OCC,inactive,–
CC(O)CN(CCCN(C)C)CCCN(C)C (stereo not given),inactive,–
CC(C)=CC(=O)O,inactive,–
O=C(O)/C=C/c1ccc(Cn2ccnc2)cc1,inactive,–
CCCCCCC(CCCCCCCCCCC(=O)OCC(COC(C)=O)OC(C)=O)OC(C)=O (stereo not given),inactive,–
O=C(O)c1ccc[n+]([O-])c1,inactive,–
COc1cc(CCC(C)=O)ccc1O,inactive,–
CNC(=O)c1c(I)c(NC(=O)CCCCC(=O)Nc2c(I)c(C(=O)O)c(I)c(C(=O)NC)c2I)c(I)c(C(=O)O)c1I,inactive,–
NC(=O)c1c(Cl)cccc1Cl,inactive,–
NC(=S)Nc1cccc2ccccc12,–,-0.0461% [at 8.39 µM]

Structure (SMILES),Potency,"activity change, negative = cytotoxicity"
CC(C)N1C(=O)c2ccccc2C1=O,inactive,–
CC(C)CCCC(C)CCCC(C)CCCCC(C)CCCC(C)CCCC(C)C (stereo not given),inactive,–
COC(=O)c1ccc(C(=O)OC)c(C(=O)OC)c1,inactive,–
CC(C)CCCC(C)NCCC(C)C (stereo not given),inactive,–
C1COCCO1,inactive,–
c1ccc(SCCSc2ccccc2)cc1,inactive,–
COc1cc(C(=O)N2CCOCC2)cc(OC)c1OC,inactive,–
CC(=O)c1ccc(C)cc1,inactive,–
COc1ccc2cc(C=O)ccc2c1,inactive,–
CCC(=O)/C=C/c1ccc(OC)cc1,inactive,–
CN(C)N=Nc1ccccc1,inactive,–
CC(CCO)CCCC(C)(C)O (stereo not given),inactive,–
Nc1cc(N)cc(C(=O)O)c1,inactive,–
CO,inactive,–
Nc1nc(F)nc2c1ncn2[C@@H]1O[C@H](CO)[C@@H](O)[C@@H]1O,inactive,–
CCn1cc(C(=O)O)c(=O)c2cc(F)c(N3CCN(C)CC3)cc21,–,5.67% [at 19 µM]
CC(=O)NC(Cc1ccccc1)C(=O)O (stereo not given),inactive,–
NC(CS)C(=O)O (stereo not given),inactive,–
Cc1ccc(Nc2ccc(O)c3c2C(=O)c2ccccc2C3=O)cc1,inactive,–
CC12CCC(CC1=O)C2(C)C (stereo not given),inactive,–
